Reference: PubChem BioAssay AID624415 (National Center for Advancing Translational Sciences (NCATS), 2012)
In all, about 390,000 compounds went through this assay and about 60 (0.02%) were called active. Rule as the data show it: active = activity change below about -50%; inconclusive = between about -30% and that limit; inactive = weaker than that. Shown is part of a subset that was picked to be rich in actives.

These molecules were tested against Mucolipin-1 (Homo sapiens) (UniProt Q9GZU1) (assay: qHTS for Inhibitors of the Human Mucolipin Transient Receptor Potential 1 (TRPML1)). Conditions: TRPML1-inducible cells, Ca2+ dye fluorescence, FDSS; hits give low values; inhibition of EC80 agonist-evoked calcium signal.
Sequence of Mucolipin-1 (Homo sapiens) (Q9GZU1 whole entry, looked up, the tested form may be a part): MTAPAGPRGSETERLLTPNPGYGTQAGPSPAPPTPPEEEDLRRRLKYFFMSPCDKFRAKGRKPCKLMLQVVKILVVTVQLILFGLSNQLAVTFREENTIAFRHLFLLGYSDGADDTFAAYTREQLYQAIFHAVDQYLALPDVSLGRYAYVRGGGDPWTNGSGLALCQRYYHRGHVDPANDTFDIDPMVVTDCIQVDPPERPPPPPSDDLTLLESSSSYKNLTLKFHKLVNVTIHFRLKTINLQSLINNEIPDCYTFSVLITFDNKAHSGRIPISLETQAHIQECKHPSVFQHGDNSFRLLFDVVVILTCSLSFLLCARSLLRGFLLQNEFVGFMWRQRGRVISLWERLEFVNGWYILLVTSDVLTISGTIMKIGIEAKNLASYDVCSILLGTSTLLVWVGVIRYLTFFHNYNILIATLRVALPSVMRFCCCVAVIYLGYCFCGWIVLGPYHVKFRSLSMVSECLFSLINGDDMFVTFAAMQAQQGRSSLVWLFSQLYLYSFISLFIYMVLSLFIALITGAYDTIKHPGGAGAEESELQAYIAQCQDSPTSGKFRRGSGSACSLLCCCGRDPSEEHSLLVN
Source text: Mutations of human Mucolipin transient receptor potential 1 (TRPML1) cause type IV mucolipidosis (ML4), a devastating neurodegenerative disease in young children. […] Currently, there is no treatment for ML4. […] Under physiological conditions, TRPMLs regulate membrane trafficking by transducing information about PI(3,5)P2 levels into changes in juxtaorganellar Ca2+, thereby triggering membrane fusion/fission events in the late endocytic pathways (endolysosomal trafficking). In addition, TRPML1 mediates release of Fe2+ from late endosomes and lysosomes, which is essential for cellular iron metabolism. Thus, impaired ion (Ca2+ and Fe2+) homeostasis underlies lysosomal dysfunction and ML4 phenotypes. In ML4 cells, the problem is twofold. First, defective Ca2+-dependent membrane trafficking due to TRPML1-deficiency causes accumulation of lipids and other bio-materials in the lysosome. The second strike comes from the lysosomal iron overload (due to impairment of TRPML1's Fe2+ conductivity), which converts the accumulated materials into the nondegradable (resistant to lysosomal degradation) lipofuscin (also called aging pigment) in the lysosome. Lipofuscin accumulation dramatically compromises the functions of lysosomes.
Niemann-Pick type C (NPC) disease is another lysosome storage disease (LSD) with severe neurodegeneration during the childhood. Currently, there is no cure for NPC. […] Thus, TRPML1 is likely to be an essential regulator of lysosome ion homeostasis. We specifically hypothesize that stimulating TRPML1's Fe2+/Ca2+ channel activity in the lysosome using synthetic agonists can alleviate neurodegeneration associated with ML4 or NPC.
To this end, a high throughput screen was developed in a miniaturized format to screen against the Molecular Libraries Small Molecule Repository (MLSMR) to find small molecules that act either as inhibitors or agonist against the TRPML1 channel.
NIH Chemical Genomics Center [NCGC]
NIH Molecular Libraries Probe Centers Network [MLPCN]
Assay Submitter (PI): Haoxing Xu, University of Michigan Ann Arbor
TRPML1-DL cells are dissociated from flasks, counted and, brought up to a density of 500,000 cells per mL of media containing a 1X Tet inducer. Using a Multidrop Combi, 3 uL of this cell solution is dispensed to each well of a 1536 TC treated, black, clear bottom hi base plate for a final cell density of 1,500 cells per well. The assay plates are incubated overnight (approximately 16 hours) at 37 degrees C and 5% CO2. Using a Multidrop Combi, 2 uL of ABD Ca8 no wash dye plus quencher is added to each well. The assay plates incubate at room temperature in the dark for 45-90 minutes. The assay plate is read on the FDSS using the following protocol: 10 second baseline read, 23 nL of compounds and controls are added using 1536 pintool, agonist read for 110 seconds, 1 uL EC80 addition (4 uM final 54-4 diluted in media), antagonist read for 110 seconds.
% is scaled to controls: 0 for no effect and ±100 for the full control effect.
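Also: stimulus is agonist 54-4 at its EC80 concentration.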

Activity change, negative = inhibition, inactive:
CCC(=O)N1CCc2cc(Br)cc(S(=O)(=O)Nc3ccc(C)cc3C)c21 11.5%, CN1CCN(C2(CNC(=O)COc3ccc(C(C)(C)C)cc3)CCCCC2)CC1 16.1%, O=C(NCc1ccc(F)cc1)c1ccc2nc(N3CCCCC3)sc2c1 -15.1%, Cc1nn(C(C)C(=O)NCCc2ccccc2)c(=O)c2c1sc1ccccc12 (stereo not drawn) -5.78%, Cn1cc(S(=O)(=O)N2CCCCCC2)cc1C(=O)N1CCN(c2ccc(F)cc2)CC1 -18.5%, COc1ccc(N2C(=O)CS(=O)(=O)C23C(=O)N(Cc2ccc(C)cc2)c2ccccc23)cc1Cl (stereo not drawn) 40.4%, O=C(COc1ccccc1)NCc1ccc2c(c1)CCN2C(=O)c1ccc(F)cc1 25.6%, COc1ccc(NC(=O)C2CCCN(S(=O)(=O)c3c(C)[nH]c(=O)[nH]c3=O)C2)c(OC)c1 (stereo not drawn) -13.7%, Cc1ccc(NC(=O)NC(C)c2c(-n3cccc3)sc(C)c2C)c(C)c1 (stereo not drawn) 43%, CCNS(=O)(=O)c1cc(-c2nnc(Nc3cccc(C(F)(F)F)c3)c3ccccc23)ccc1C -9.21%, COc1ccc(Nc2ncc3c(n2)CCN(C(=O)OC(C)(C)C)C3)cc1 -8.96%, Cc1nc(SCC(=O)N2CCN(c3ccccc3)CC2)[nH]c(=O)c1C 14.8%, O=C(Nc1ccc2c(c1)OCO2)c1cc(-c2cccc(Cl)c2)on1 1.26%, Cc1ccc(SCC(CC(C)C)N2CCN(CCc3ccccc3)CCC2=O)cc1 (stereo not drawn) 35%, Cn1c(=O)c(=O)n(C)c2cc(NC(=O)c3ccccc3Br)ccc21 18.3%, CCOc1ccc(CCNC(=O)c2cc3c(=O)n(C)c4ccccc4c3n2C)cc1 -10.6%, COc1ccc2c(c1)Cc1sc(NC(=O)c3ccccc3Br)nc1-2 -10.7%, COc1ccccc1-n1c(-c2ccc(C)cc2)cn2c3c(=O)n(C)c(=O)n(C)c3nc12 -8.58%, CCCn1c(=N)c(C(=O)NCc2ccccc2)cc2c(=O)n3cccc(C)c3nc21 -0.876%, O=C(NCCC1=CCCCC1)c1ccc2c(c1)N(Cc1ccccc1F)C(=O)c1ccccc1S2(=O)=O 3.43%, COc1ccc(C2CC(O)(c3ccccc3)Oc3cc(C)cc(C)c32)cc1 (stereo not drawn) 9.65%, Cc1ccc(-c2nn3c(=O)cc(CN4CCN(C(=O)Nc5cccc(C(F)(F)F)c5)CC4)nc3s2)cc1 -11.5%, COc1ccc(N2CCN(C(=O)C3CCCN(C(=O)c4cc5sccc5n4C)C3)CC2)cc1 (stereo not drawn) -10.9%, COc1ccc(NC(=O)c2ccc3nc(CCc4ccccc4)oc3c2)c(OC)c1 3.32%, CCc1ccc(CNC(=O)c2ccc(CS(=O)c3ccc(Br)cc3)o2)cc1 (stereo not drawn) 34.7%, COc1ccc(NC(=O)CSc2nnc(-c3nnn(-c4ccc(F)cc4)c3C)o2)cc1 30.2%, CC(=O)Nc1ccc(NC(=O)c2cc3sccc3n2Cc2ccc(F)cc2)cc1 8.5%, O=C(CSCc1cnn(-c2ccccc2)c1-n1cccc1)NCc1ccccc1Br 2.1%, Cc1cc(C)cc(OCC(=O)Nc2c(C(=O)c3ccccc3)oc3ccccc23)c1 -3.38%, Cc1ccc(C)c(Oc2c(C(F)(F)F)oc3c(CN4CCN(C)CC4)c(O)ccc3c2=O)c1 11.9%, COc1ccc(CC(=O)N2CC(=O)Nc3ccc(Br)cc3C2c2ccc(F)cc2)cc1OC (stereo not drawn) 5.98%, O=C(CCc1nc(CN2CCN(S(=O)(=O)c3ccc(Cl)cc3)CC2)no1)N1CCCCC1 8.21%, CCc1ccc2ncc3c(-c4ccc(C)cc4)nn(CC(=O)NCc4ccccc4)c3c2c1 1.33%, Cc1ccc(C)c(N2C(=O)N(Cc3c(F)cccc3Cl)c3ccccc3S2(=O)=O)c1 -2.54%, CNC(=O)[C@]1(C(F)(F)F)C[C@H](CCc2ccccc2)CCCO1 7.15%, O=C1CN(Cc2ccccc2)S(=O)(=O)c2ccccc21 2.64%, COc1cccc(C(=O)NC2=NC(c3ccc(N(C)C)cc3)CC(=O)N2)c1 (stereo not drawn) 4.87%, COc1cccc2cc(-c3nc(Cl)c4c5c(sc4n3)CC(C)CC5)c(=O)oc12 (stereo not drawn) -7.72%, CC(C)c1ccc(NC(=O)c2ccc3c(O)c(S(=O)(=O)c4ccccc4)c(=O)[nH]c3c2)cc1 8.74%, COc1ccc(C2CC(=O)N(Cc3ccccc3C)c3c2c(C)nn3-c2nc(C)cc(C)n2)c(OC)c1 (stereo not drawn) 35.7%, CCOc1ccc(-c2cc3c(=O)n(CC(=O)NCc4ccc(OC)cc4)ccn3n2)cc1 14.1%, Cc1ccccc1NC(=O)Cn1c(=O)n(CCc2ccccc2)c(=O)c2ccccc21 -6.8%, COc1ccc(Cl)cc1NC(=O)Cn1c(=O)c2ccccc2n2nncc12 11.3%, CCN(CC)CCNC(=O)CN1N=C(c2ccc(OC)cc2)CCC1=O -7.95%, COc1cccc(Cn2c(SCc3ccc(C(=O)N4CCCCC4)cc3)nc3ccncc32)c1 17.2%, Cc1ccc(N2CC(c3nnc(Cc4ccccc4Cl)o3)CC2=O)cc1 (stereo not drawn) -9.51%, Cc1ccc(CN(C(=O)c2ccccc2[N+](=O)[O-])c2ccccn2)cc1 3.72%, C=COC(=O)N1CCN(/[N+]([O-])=N/Oc2ccc([N+](=O)[O-])cc2[N+](=O)[O-])CC1 5.96%, CN1CCN(/[N+]([O-])=N/Oc2ccc([N+](=O)[O-])cc2[N+](=O)[O-])CC1 -8.85%, COC(=O)c1scc(-c2ccc(C)cc2)c1S(=O)(=O)Nc1cc(Cl)c(OC)cc1OC 37.6%, Cc1ccc(Nc2c(-c3ccc(N(C)C)cc3)nc3nc[nH]n23)cc1 -8.37%, COc1ccc(C2/C=C\CN(Cc3ccco3)C(C)C(=O)N2Cc2ccc(F)cc2)cc1 (stereo not drawn) 19.9%, CCOC(=O)CSC1=Nc2ccccc2C2=NC(CCC(=O)NCc3ccc(F)cc3)C(=O)N12 (stereo not drawn) -10.5%
